Out of some 140,000 compounds screened, about 220 (0.16%) were called active. The list comes from a sample in which actives are over-represented; it also holds similar structures and randomly drawn compounds. Unmarked numbers belong to inactive results. Cut-off read from the data, not from the text of the source: active = inhibition above about 50%; inactive = the rest.

The experiment has as its system YopH tyrosine phosphatase [Yersinia enterocolitica]. Briefly: YopH tyrosine phosphatase inhibitors, primary screen, biochemical, fluorescence Ex485/Em525 (AID 898). As to conditions: hits give high values, concentration not given here.
`O=C(NNC(=O)c1cc2c(s1)CCCC2)c1ccccc1`: the inhibition is -2.47%.

Regarding `CC(C)C(=O)Nc1ccc(C(=O)NNC(=O)c2cccs2)cc1`, the inhibition is -18.7%.

Consider `COC(=O)Cc1ccc(NC(=S)NCc2ccccc2)cc1`, for which the inhibition is -21.4%.

Regarding `COC(=O)NNC(=O)C1CCC(C)CC1` (stereo not given), the inhibition is -19.5%.

Take `O=C(CN1C(=O)/C(=C\c2ccc(C(F)(F)F)cc2)Sc2ccccc21)NCc1ccco1`: the inhibition was -14.7%.

Take `Cc1cc(C)cc(C(=O)NC(=S)Nc2ccc3[nH]c(=O)[nH]c3c2)c1`: the inhibition is -11.9%.

As to `COc1ccc(-c2nnc(SCC(=O)c3cccs3)o2)c(OC)c1`, the inhibition is 90.3% (active).

With `COc1ccccc1-c1nnc(NC(=O)c2ccc3ncsc3c2)o1`, the inhibition is -9.55%.

With `CCc1ccc(NC(=O)C(C)OC(=O)/C=C/c2cccc([N+](=O)[O-])c2)cc1` (stereo not given), the inhibition was -14.1%.

Regarding `CCCNC(=O)OC[C@H]1O[C@H](CCO/N=C/[C@@H](NS(=O)(=O)c2ccc(C)cc2)[C@H](C)/C=C/CC(=O)OC)C=C[C@@H]1Oc1ccc(OC)cc1`, the inhibition was -21.3%.

On to `N#C/C(=C(/O)Cc1cccc2ccccc12)c1nc2ccccc2s1`, for which the inhibition is -11%.

For the molecule `Cn1cnc(C(F)(F)F)c1-c1ccc([N+](=O)[O-])cc1`, the inhibition is -26.6%.

On to `Cc1ccc(NC(=O)CN(C)Cc2ccc(F)cc2)c([N+](=O)[O-])c1`, for which the inhibition is -24.9%.

Turning to `Cc1cc(C)c(C2C3=C(Nc4c2c(C)nn4-c2ccccn2)c2ccccc2C3=O)c(C)c1` (stereo not given), the inhibition is -0.15%.

Consider `CCn1c(C(C)NC(=O)c2ccc(C)cc2)n[nH]c1=S` (stereo not given), for which the inhibition is -41.3%.

As for `C/C(=N/NC(=S)Nc1ccccc1)c1ccc2c(c1)OCO2`, the inhibition was -22.5%.

On to `CCCCOC(=O)c1ccc(NC(c2ccc(C)cc2)P(=O)(OC)OC)cc1` (stereo not given), for which the inhibition was -6.33%.

Consider `COc1ccc(N2C(=O)C(CC(=O)Nc3ccc(F)cc3)N(CCc3cccs3)C2=O)cc1` (stereo not given), for which the inhibition was -4.8%.

For `O=[N+]([O-])c1ccc(N2CCNCC2)cc1NCc1cccnc1`, the inhibition was -24.3%.

For `COc1cccc(NC(=S)NCc2ccco2)c1`, the inhibition is -28.3%.

With `COCCCNC(=O)Cn1cc(/C=C(\C#N)C(=O)N2CCN(c3ccccc3)CC2)c2ccccc21`, the inhibition is -25.6%.

For `CCOc1cccc2c1OC1(CCCCC1)N1N=C(c3cccnc3)CC21` (stereo not given), the inhibition was -19.2%.

For `COc1cccc(-n2c(SCC(=O)c3c[nH]c4ccccc34)nc3ccccc3c2=O)c1`, the inhibition was -22.8%.

Take `COC(=O)c1nc2ccccc2s1`: the inhibition was -16.5%.

`CCCCNC(=O)C1CCC(CNS(=O)(=O)c2ccc(NC(C)=O)cc2)CC1` (stereo not given): the inhibition is -25.8%.

As usually defined, the inhibition is the drop in the measured response relative to a control, in per cent.
